For 35 molecules, z-score results are on record in PubChem BioAssay.

Unmarked numbers belong to inactive results. Active and inactive are the calls of the source.

This assay is described as follows: changes in parasitized red cell lysis, either direction – P. falciparum Indochina, OD700, 3 h, PSAC antagonist project, primary screen (AID 1156). The settings on record: P. falciparum-infected erythrocytes, osmotic lysis, higher = more signal, called active from +8 up or from −8 down.
Consider `COC(=O)C(CC#Cc1ccc2c(c1)[C@]1(C(=O)N2)[C@H](C(=O)NC[C@H](O)c2ccccc2)[C@H]2C(=O)O[C@H](c3ccccc3)[C@H](c3ccccc3)N2[C@@H]1c1ccccc1OCCO)C(=O)OC`, for which the z-score was 0.725.

Consider `CN(C)CCCNC(=O)[C@@]1(Cc2ccccc2I)c2ccccc2C(=O)N(C2CCCCC2)[C@H]1c1ccc(CO)cc1`, for which the z-score was -2.34.

In the case of `CN1C(=O)C2C=CC(C(O)c3ccc(-c4ccccc4)s3)N(NC(=O)OC(C)(C)C)C2C1=O` (stereo not given), the z-score is -0.254.

On to `CCCNC(=O)[C@@]1(Sc2ccc(C)cc2)CC(=O)N(Cc2ccccc2Cl)[C@@H]1c1ccc(CO)cc1I`, for which the z-score was 0.206.

For `CN(C)c1ccc(C(O)C2C=CC3C(=O)N(Cc4ccccc4)C(=O)C3N2n2cnnc2)cc1` (stereo not given), the z-score was 0.747.

`C[C@@H]1ON(c2ccccc2)[C@H](c2ccccc2)[C@H]1C(=O)O`: the z-score was -0.142.

As to `O=C1[C@H]2C=C(I)[C@H](C[C@@H]2c2ccccc2)[C@@]12CO2`, the z-score is 0.402.

With `C=CCC(OC(C)=O)[C@@H]1[C@@H](N(Cc2ccc(-c3cccc(C(F)(F)F)c3)o2)C(=O)c2ccc(-c3ccccc3)cc2)c2cc(OCCCO)ccc2N1C(=O)c1ccc2ccccc2c1` (stereo not given in full), the z-score is 1.36.

`O=C(NCc1ccc(F)cc1)[C@H]1C[C@H]2C(=O)N3CCC[C@H]3C(=O)N2[C@H]1c1ccc(O)cc1`: the z-score was -3.27.

In the case of `N#Cc1ccc(NN2C(C(O)C3CC=CCC3)C=CC3C(=O)N(c4ccccc4)C(=O)C32)cc1` (stereo not given), the z-score is 0.889.

For the molecule `CCCNC(=O)[C@@]1(c2ccc([N+](=O)[O-])cc2)CC(=O)N(C(C)C)[C@@H]1c1ccc(CO)cc1`, the z-score is 1.18.

In the case of `CC(C)N1C(=O)C[C@@](C(=O)NCCN2CCOCC2)(c2ccc([N+](=O)[O-])cc2)[C@H]1c1ccc(CO)cc1`, the z-score was 1.53.

Consider `C[N+](C)(C)CCCC[C@@H]1NC(=O)[C@H]2C[C@@H](C(=O)NCCCCCNC(=O)CS)[C@@H](c3cccc(OCCO)c3)N2C1=O`, for which the z-score is -0.89.

Take `[N-]=[N+]=Nc1ccccc1[C@@H]1OC(c2ccc(OCCCO)cc2)=N[C@]1(Cc1ccccc1)C(=O)NCCN1CCOCC1`: the z-score is 3.9.

For `CCOC(=O)C[C@H]1[C@H](OC(=O)c2ccccc2-c2ccccc2)[C@@H](NC(=O)C2CCCCC2)c2cc(OCCCO)ccc2N1C(=O)c1ccc2ccccc2n1`, the z-score is -0.192.

For the molecule `NC(=O)N1C(=O)C2C(C1=O)C1C=C(CCCO)C2C(c2ccc(CN3CCCC3)cc2)N1Cc1sc2ccccc2c1Cl` (stereo not given), the z-score is 0.363.

Regarding `CC(C)(C)N1CC=CC23O[C@@H]4/C=C\CCCOC(=O)C4[C@H]2C(=O)N(CCCO)[C@@H]3C1=O` (stereo not given in full), the z-score was -0.772.

Regarding `CC(C)N1C(=O)c2ccccc2[C@](C)(C(=O)NCC(F)(F)F)[C@@H]1c1ccc(CO)cc1`, the z-score is -0.377.

`COc1ccc(C#Cc2ccc3c(c2)[C@]2(C(=O)N3)[C@H](C(=O)O)[C@H]3C(=O)O[C@H](c4ccccc4)[C@H](c4ccccc4)N3[C@@H]2c2ccccc2OCCO)cc1`: the z-score was -10.3 (active).

Take `CCCCCC1=C2CNC(Cc3ccccc3)(C(=O)OC)C=C2C(C)C1=O` (stereo not given): the z-score is 1.04.

For `CCCCCCc1nc(-c2ccc(-c3ccc(Cl)c(Cl)c3)o2)cc2c1[Si](C(C)C)(C(C)C)OC2`, the z-score was 0.78.

For `COC(=O)[C@H](Cc1ccccc1)N1CC2=CCCC=C[C@@H]2[C@H]1[C@H](O)Cc1ccccc1`, the z-score is 0.429.

With `COC(=O)[C@@]1(Cc2ccc(F)cc2)[C@H]2c3cc(C(=O)N4CCCC4)n(CCc4ccccn4)c3C[C@H]2CN1C(=O)c1ccccc1`, the z-score is 0.394.

With `O=C1N(CCS(=O)(=O)c2ccccc2)c2ccccc2C[C@]12N=C(c1ccc(OCCCO)cc1)O[C@@H]2c1ccccc1`, the z-score was 1.85.

As to `C=CCN1C(=O)[C@]2(O[C@H](CCn3cc([C@H](O)c4ccccc4)nn3)[C@@H]([Si](C)(C)c3ccc(OC)cc3)[C@@H]2C)c2cc(NC(=O)c3ccc(OC)cc3)ccc21`, the z-score was 2.59.

For `C=C(COC)C(=O)CC[C@@H](OC(C)=O)c1ccccc1OCCO`, the z-score was -0.0421.

Consider `COC(=O)[C@@]1(Cc2ccc(F)cc2)[C@H]2c3cc(C(=O)N4CCCC4)n(Cc4ccccn4)c3C[C@H]2CN1C(=O)c1ccccc1`, for which the z-score is 0.893.

For `C=CCOC(=O)[C@@H]1[C@H]2C(=O)O[C@H](c3ccccc3)[C@H](c3ccccc3)N2[C@H](c2ccc(OCCOC(=O)[C@H]3C[C@H]4C(=O)NCC(=O)N4[C@H]3c3cccc(OCCO)c3)cc2)[C@@]12C(=O)Nc1ccc(I)cc12`, the z-score is 1.06.

Regarding `COC(=O)C[C@H]1O[C@@]2(C[C@@H]1[Si](C)(C)C)C(=O)N(C)c1ccccc12`, the z-score was -1.23.

With `CN(C)CCCC[C@@H]1NC(=O)[C@@H]2C[C@H](C(=O)NCCCCCCNC(=O)CS)[C@H](c3ccc(O)cc3)N2C1=O`, the z-score is -1.22.

Turning to `CCOC(=O)C1=CC[C@@H](c2ccc(OC)cc2)N(S(=O)(=O)c2ccc(C)cc2)[C@H]1CC`, the z-score was -1.07.

On to `C=C(CCCC)/C(=C/C[C@H](OC(=O)c1ccncc1)c1ccc(OCCO)cc1)c1cnc2ccccc2c1`, for which the z-score is 1.98.

As for `COC(=O)[C@@]1(Cc2ccc(F)cc2)[C@H]2c3cc(C(=O)N4CCCC4)n(Cc4cc(F)cc5c4OCOC5)c3C[C@H]2CN1C(=O)c1ccccc1`, the z-score is 3.36.

For the molecule `C=C(CCCC)C(=O)CC[C@H](OC(=O)c1ccccc1-c1ccccc1C(=O)O)c1ccc(OCCO)cc1`, the z-score is 1.49.

On to `C[N+](C)(C)CCCCNC(=O)[C@H]1C[C@H]2C(=O)N[C@@H](Cc3ccccc3)C(=O)N2[C@H]1c1cccc(OCCO)c1`, for which the z-score was -0.835.
